Data on 40 compounds can be found in PubChem BioAssay (Tox21).

Records with an inconclusive call do not appear. Where a call stands in place of a potency, no number is given. Unmarked numbers belong to inactive results. Active and inactive are the calls of the source. The call rests on the fitted dose curve.
Potency means the concentration at half of the fitted maximal effect.

Thyrotropin receptor (Homo sapiens), sequence (P16473 whole entry, looked up): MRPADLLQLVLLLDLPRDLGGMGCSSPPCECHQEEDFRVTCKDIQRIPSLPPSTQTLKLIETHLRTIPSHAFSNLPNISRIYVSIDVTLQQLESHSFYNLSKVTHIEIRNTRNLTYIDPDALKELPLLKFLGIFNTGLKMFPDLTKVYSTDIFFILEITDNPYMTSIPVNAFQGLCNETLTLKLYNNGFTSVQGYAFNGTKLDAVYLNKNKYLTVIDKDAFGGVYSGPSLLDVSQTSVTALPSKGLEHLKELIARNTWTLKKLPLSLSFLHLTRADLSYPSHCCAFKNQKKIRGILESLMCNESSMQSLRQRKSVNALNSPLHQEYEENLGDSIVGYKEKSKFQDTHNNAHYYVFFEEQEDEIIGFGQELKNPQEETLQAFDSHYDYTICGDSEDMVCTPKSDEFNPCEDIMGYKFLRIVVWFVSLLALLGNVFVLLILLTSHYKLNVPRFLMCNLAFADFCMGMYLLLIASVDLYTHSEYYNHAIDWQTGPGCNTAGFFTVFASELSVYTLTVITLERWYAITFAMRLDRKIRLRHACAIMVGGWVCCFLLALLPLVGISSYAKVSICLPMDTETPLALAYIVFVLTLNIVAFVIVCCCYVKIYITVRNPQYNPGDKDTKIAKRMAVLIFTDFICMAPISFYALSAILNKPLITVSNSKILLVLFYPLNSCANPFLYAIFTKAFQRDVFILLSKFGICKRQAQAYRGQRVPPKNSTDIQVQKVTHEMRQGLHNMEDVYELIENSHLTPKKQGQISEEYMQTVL

The experiment deals with Thyrotropin receptor (Homo sapiens) (UniProt P16473). In words: qHTS assay to identify small molecule antagonists of the thyroid stimulating hormone receptor (TSHR) signaling pathway (AID 1259385). Further: nearly all actives have a fitted effect of over 20% in size. The conditions noted are these: TSHR-HEK293 cAMP HTRF, TSH-stimulated antagonist mode; series mostly up to 92.4 µM. The text has this:
U.S. Tox21 Program National Center for Advancing Translational Sciences [NCATS] NIH Chemical Genomics Center [NCGC] U.S. Environmental Protection Agency [EPA] National Institutes of Environmental Health Sciences [NIEHS] National Toxicology Program [NTP] U.S. Food and Drug Administration [FDA] Tox21 Assay Overview: TSHR is the receptor for thyrotropin (thyroid stimulating hormone or TSH), a member of the glycoprotein hormone family. TSH is released by the anterior pituitary gland and is the main regulator of thyroid gland growth and development. Upon binding circulating thyrotropin, a G-protein signal cascade activates adenylyl cyclase and […] cAMP concentration is increased. cAMP is a key second messenger involved extensively in cellular signal transduction pathways associated with the majority of G-protein coupled receptors (GPCRs). The activation of these GPCRs by neurotransmitters, lipids, nucleotides, peptides and hormones results in the activation or the inhibition of plasma membrane-bound adenylate cyclase through heterotrimeric G-proteins. A cell-based TSHR assay can be used to screen chemical compounds that modulate TSHR either in agonist or antagonist mode.
Tox21 Assay Protocol Summary: TSHR-Hek293 cells were dispensed at 800 cells/4uL/well in 1536-well white plates using a Multidrop dispenser. After the assay plates were incubated at a 37C/5% CO2 incubator for 18 hrs, 23 nL of compounds dissolved in DMSO, positive controls or DMSO only was transferred to the assay plate by a pin tool, followed by 1 ul medium containing Ro20-1724. For the antagonist mode screening, 1 uL of TSH was added on the top of the cell/compound mixtures to achieve a final agonist concentration of 1.5 ng/mL. After 30 min of incubation at room temperature, 2.5 ul/well of cAMP-d2 and 2.5 ul/well of anti-cAMP-cryptate were added respectively into the assay plates using a Flying Reagent Dispenser. The plates were incubated at room temperature for 1 hr. The fluorescence intensity in the plates was measured using an Envision plate reader. Each test compound was measured at 15 concentrations and in triplicates.
For orientation: In qHTS, concentration-response curves come from the screen itself.
On to `CC1CCC(=O)O1` (stereo not given), for which the Potency result is “inactive”. Regarding `C=CC1CC=CCC1` (stereo not given), the Potency result is “inactive”.

On to `CCC1(c2ccccc2)C(=O)N=C(O)NC1=O` (stereo not given), for which the Potency result is “inactive”. On the same count and under the same terms, as for `CCOc1nc(C(Cl)(Cl)Cl)ns1`, the entry is “inactive”; as for `[O]=[Cd]`, “inactive”; as for `C[C@]12CC[C@H]3[C@@H](CCC4=CC(=O)CC[C@@]43C)[C@@H]1CC[C@@H]2C(=O)O`, “inactive”. The same measure, in the same setting: as for `C(CCOCC1CO1)COCC1CO1` (stereo not given), the entry is “inactive”; as for `CNCC(=O)c1ccc(O)c(O)c1`, “inactive”; as for `c1ccc(N2CCNCC2)cc1`, “inactive”. Take `NC(=O)O`: the Potency entry was “inactive”. Turning to `O=C(O)c1cccc(Cl)c1`, the Potency result was “inactive”. Still for that read-out and setting: as for `CCN(CC)C(C)C(=O)c1ccccc1` (stereo not given), the entry is “inactive”.

For `CCCCC(=O)Cl`, the Potency entry is “inactive”. Same read-out and setting: as for `COP(=S)(OC)Oc1c(Cl)cc(C)cc1Cl`, the figure is 54.5 µM (active); as for `CC1(C)C(=O)NC(=O)NC1=O`, “inactive”.

As to `O=C(Oc1ccc(Br)cc1)N1CCN2CCC1CC2`, the Potency entry was “inactive”. For `CCN(Cc1ccc(Cl)nc1)/C(=C/[N+](=O)[O-])NC`, the Potency entry is “inactive”.

For the compound `CC1COC2(c3ccccc3Cl)c3cc(Cl)ccc3NC(=O)CN12` (stereo not given), the Potency result is “inactive”. For the compound `Nc1cc2c3c(c1)C(c1ccccc1)=N[C@@H](NC(=O)c1cccnc1)C(=O)N3CC2`, the Potency result is “inactive”. With `CCCCOC(=O)c1ccccc1C(=O)O`, the Potency entry is “inactive”. With `CCC(=O)c1ccccc1`, the Potency entry was “inactive”. With `Cc1cnc[nH]1`, the Potency entry was “inactive”. The same measure, in the same setting: as for `CC(C)(C)NCC(O)c1cc(Cl)c(N)c(Cl)c1` (stereo not given), the entry is “inactive”; as for `COc1cc(OC)nc(NC(=O)NS(=O)(=O)c2ncccc2C(=O)N(C)C)n1`, “inactive”.

For the compound `CC1=C(C(=O)O)N2C(=O)[C@@H](N)[C@H]2SC1`, the activity change, negative = inhibition is 2.26% [at 19 µM].

For the compound `CN1C[C@@H](NS(=O)(=O)N(C)C)C[C@@H]2c3cccc4c3c(cn4C)C[C@H]21`, the Potency result was “inactive”. With `O=C1OC(CCN2CCCCC2)OC1(c1ccccc1)c1ccccc1` (stereo not given), the Potency result was “inactive”. For `OCCBr`, the Potency entry was “inactive”. With `COC(C)(C)C`, the Potency entry was “inactive”. With `CCCCP(CCCC)CCCC`, the Potency result was “inactive”. For the compound `Clc1ccccc1N1CCNCC1`, the Potency result is “inactive”.

On to `CC(C)(C)OC(=O)c1ncn2c1[C@@H]1CCCN1C(=O)c1c(Br)cccc1-2`, for which the Potency result was “inactive”.

`CN1CCC(O)(c2ccc(F)cc2)C(C(=O)c2ccc(F)cc2)C1` (stereo not given): the Potency entry is “inactive”.

Regarding `CCCCOP(=O)(O)OCCCC`, the Potency entry is “inactive”. `Cc1coc2c1CCC(C)C2` (stereo not given): the Potency entry is “inactive”. For `COc1cc2c(cc1OC)[C@@]13CCN4CC5=CCO[C@H]6CC(=O)N2[C@H]1[C@H]6[C@H]5C[C@H]43`, the Potency entry was “inactive”. As for `COc1ncc(F)c2nc(S(=O)(=O)Nc3c(F)cccc3F)nn12`, the Potency result was “inactive”. The same measure, in the same setting: as for `CCCSC(=O)N(CCC)CCC`, the entry is “inactive”; as for `CCOP(=S)(OCC)Oc1ncn(-c2ccccc2)n1`, “inactive”; as for `ClC(Br)Br`, “inactive”.
